Measurements reported in PubChem BioAssay (NCI).
About 79,000 compounds went through this panel and 15% of them were active in at least one assay; those are over-represented in the sample as a whole. Unmarked numbers belong to inactive results. The source made the active and inactive calls. Cut-off read from the data, not from the text of the source: active = growth inhibition above about 70%; inactive = the rest.

Test: NCI Yeast Anticancer Drug Screen. Data for the cln2 rad14 strain (AID 165);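 note: 0% = growth equal to vehicle treated cultures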
Settings: S. cerevisiae cln2 rad14 strain, at 50.0 µM, active compounds read high
Summary of the method: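 Test compounds were added to cln2 rad14 yeast cultures; inhibition of growth was then determined by comparison with vehicle treatment.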

Compound | growth inhibition
NC(N)=NOCC(=O)O | -42.5%
COC(=O)[C@@H](CO)NC(=O)OC(C)(C)C | 21.6%
OCCCCCCCCCCCO | -15.5%
NC(=O)N/N=C1\CCCCC12CCCCC2 | -16.1%
N/C(=N\C(=O)OCCOC(=O)/N=C(/N)c1ccccc1)c1ccccc1 | -20.5%
Cn1c(=O)c2c(ncn2C2C(=O)NNC2=O)n(C)c1=O | 2.35%
CSc1nc(=O)cc(N)n1C | -23.7%
COC(=O)CCc1nc2ccccc2c(=O)[nH]1 | -35.8%
COC(=O)c1cc(-c2ccc3ccccc3c2)[nH]c(=O)c1C#N | 46.9%
CC(=O)Nc1ccc(Cc2ccc3[nH]c(=O)cc(C)c3c2)cc1 | 5.35%
O=C(O)c1nc(N=Nc2ccc(S(=O)(=O)O)cc2)[nH]c1C(=O)O | -30.7%
S=C(NCCS)Nc1ccccc1 | -46.6%
N#CNC(=O)c1ccc(Cl)cc1 | -21.4%
CC(C)c1ccc2c(c1)CC[C@H]1[C@](C)(COCCC#N)CCC[C@]21C | -63.1%
O=c1cc(C=Nc2ccc(-c3csc(-c4ccccc4)n3)cc2)[nH]c(=S)[nH]1 | 97.2% (active)
N#Cc1c(C(=O)NN)c2c(-c3ccc4ccccc4c3)n[nH]c(=O)c2[nH]c1=O | 4.1%
COc1cccc(/C=C2\C(=O)N(C(=O)c3ccc(NC(C)=O)cc3)N=C2C)c1 | -17.2%
COc1ccc(C(=O)NC(=S)Nc2cc(C(F)(F)F)ccc2Cl)cc1 | 84.8% (active)
CC(C)=CC(=O)OC1C2C(C)C(=O)OC2C(O)C(C)C2C=CC(=O)C21C (stereo not given) | 16.9%
O=C(COc1ccc(Cl)cc1)Oc1c(Cl)cc(Cl)cc1Cl | 96.8% (active)

Compound | growth inhibition
CC(C)(O)CCC(C)(C)O | -25.9%
CC(=O)Nc1cc(N)ccc1C | -18.2%
CCOC(=O)C(C)(C(=O)OCC)c1c[n+]([O-])c2ccccc2c1[N+](=O)[O-] | -22.4%
CCCc1c(C(=O)O)c(-c2cccc3ccccc23)c(CCC)c2c1-c1cccc3cccc-2c13 | 71.2% (active)
CC1CCCCN1S(=O)(=O)N(C)C (stereo not given) | -6.1%
Brc1ccncc1 | 3.35%
CC1(C)COC(CCl)OC1 | -16.5%
COC(=O)c1nnn(-c2ccc(C)c(C)c2)c1C(=O)c1ccccc1 | 16.5%
CC(=O)Nc1c(C(N)=O)cnn1-c1ccccc1 | -0.2%
CN(C)c1ccc(/C=C(\C#N)c2c(Br)cccc2Br)cc1 | -42.8%
CCSC(N)=Nc1ccccc1 (tested in a mixture with another compound) | 13.3%
Nc1nc(N)c(-c2ccc(Cl)cc2)c(CNc2cccc([N+](=O)[O-])c2)n1 | 95% (active)
CC1(C)OC2CC(=O)OCC23C1CC(=O)C1(C)C3CCC2(C)C(c3ccoc3)OC(=O)C3OC321 (stereo not given) | 10.1%
CC1CCCCC[N+]1(C)CCO (stereo not given) | -30.7%
CCCCCCCCCCCCCCCCCCNC(=S)N(C)C | 1.25%
O=S(=O)(OCCCC1CC2C=CC1C2)c1ccc(Br)cc1 (stereo not given) | -7.05%
CC(=O)O[C@@H]1[C@H]2[C@@H](OC(=O)c3ccccc3)[C@@H](C)C[C@]2(O)[C@H](OC(C)=O)[C@@]2(C)[C@@H]3C[C@@](C)(OC(C)=O)C[C@@H](OC(C)=O)[C@@]3(OC(C)=O)C[C@@]12C | -32.8%
O=NN(CCCl)C(=O)NCCc1cccc[n+]1[O-] | -5.75%
O=C(O)c1c[nH]c2cc(OCc3ccccc3)ccc2c1=O | -7.15%
Cc1cccc(C[P+](C/C=C/c2ccccc2)(c2ccccc2)c2ccccc2)c1 | 99% (active)
